# Measured values: PubChem BioAssay AID1159580 (chemical genetic matrix, 2015)
# Values joined by “and” are separate entries in the source; they are usually repeats but may differ in a detail not shown here. Identical values can stand only once. Out of some 5,500 compounds screened, about 2,000 (36%) were called active. About 18% were inconclusive and are not listed. Cut-off read from the data, not from the text of the source: active = normalized growth mostly below about 0.91 (no sharp cut-off); inconclusive = no clear call, values can overlap the other calls; inactive = mostly above about 0.92. The list shows a part of the results.
# Assay: chemical genetic growth profiling, strain panel (AID 1159580);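 note: tested at 20 µM; growth read once vehicle control cultures reached saturation at 30 °C; 1 = growth at the plate median or of vehicle wells; lower values mean less growth of the strain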
# Details: S. cerevisiae deletion strains, growth OD
structure (smiles),measurement,setting,value
CN(Cc1cnc2nc(N)nc(N)c2n1)c1ccc(C(=O)NC(CCC(=O)O)C(=O)O)cc1 (stereo unspecified),normalized growth,"locus YAL021C, strain ccr4, stronger effect = lower value",0.958 (inactive)
same,normalized growth,"locus YAL026C, strain drs2, stronger effect = lower value",0.911 (inactive)
same,normalized growth,"locus YAL030W, strain snc1, stronger effect = lower value",0.945 (inactive)
same,normalized growth,"locus YAL040C, strain CLN3, stronger effect = lower value",1.09 (inactive)
same,normalized growth,"locus YBL061C, strain skt5, stronger effect = lower value",0.927 (inactive)
same,normalized growth,"locus YBR009C, strain hhf1, stronger effect = lower value",0.888 (active)
same,normalized growth,"locus YBR021W, strain FUR4, stronger effect = lower value",0.958 (inactive)
same,normalized growth,"locus YBR023C, strain chs3, stronger effect = lower value",0.911 (active)
same,normalized growth,"locus YBR171W, strain sec66, stronger effect = lower value",0.94 (inactive)
same,normalized growth,"locus YBR229C, strain ROT2, stronger effect = lower value",0.987 (inactive)
same,normalized growth,"locus YBR231C, strain swc5, stronger effect = lower value",0.931 (inactive)
same,normalized growth,"locus YBR279W, strain paf1, stronger effect = lower value",0.962 (inactive)
same,normalized growth,"locus YCL011C, strain gbp2, stronger effect = lower value",0.857 (active)
same,normalized growth,"locus YCL016C, strain dcc1, stronger effect = lower value",0.867 (active)
same,normalized growth,"locus YCL029C, strain bik1, stronger effect = lower value",0.988 (inactive)
same,normalized growth,"locus YCL061C, strain MRC1 (second series), stronger effect = lower value",1.01 (inactive)
same,normalized growth,"locus YCL061C, strain MRC1, stronger effect = lower value",0.891 (active)
same,normalized growth,"locus YCL069W, strain vba3, stronger effect = lower value",0.948 (inactive)
same,normalized growth,"locus YCR088W, strain abp1, stronger effect = lower value",0.954 (inactive)
same,normalized growth,"locus YDL005C, strain med2, stronger effect = lower value",0.997 (inactive)
same,normalized growth,"locus YDL035C, strain GPR1, stronger effect = lower value",0.975 (inactive)
same,normalized growth,"locus YDL040C, strain nat1, stronger effect = lower value",0.959 (inactive)
same,normalized growth,"locus YDL074C, strain BRE1, stronger effect = lower value",0.963 (inactive)
same,normalized growth,"locus YDL101C, strain DUN1, stronger effect = lower value",0.997 (inactive)
same,normalized growth,"locus YDL134C, strain PPH21, stronger effect = lower value",1 (inactive)
same,normalized growth,"locus YDL185W, strain tfp1, stronger effect = lower value",0.141 (active)
same,normalized growth,"locus YDL192W, strain arf1, stronger effect = lower value",0.95 (inactive)
same,normalized growth,"locus YDR001C, strain nth1, stronger effect = lower value",0.933 (inactive)
same,normalized growth,"locus YDR069C, strain doa4, stronger effect = lower value",0.955 (inactive)
same,normalized growth,"locus YDR101C, strain arx1, stronger effect = lower value",0.994 (inactive)
same,normalized growth,"locus YDR137W, strain rgp1, stronger effect = lower value",0.907 (inactive)
same,normalized growth,"locus YDR150W, strain NUM1, stronger effect = lower value",0.974 (inactive) and 0.986 (inactive)
same,normalized growth,"locus YDR159W, strain sac3, stronger effect = lower value",0.978 (inactive)
same,normalized growth,"locus YDR162C, strain NBP2, stronger effect = lower value",0.982 (inactive)
same,normalized growth,"locus YDR195W, strain ref2",1.01 (inactive)
same,normalized growth,"locus YDR297W, strain sur2, stronger effect = lower value",0.955 (inactive)
same,normalized growth,"locus YDR318W, strain mcm21, stronger effect = lower value",0.994 (inactive)
same,normalized growth,"locus YDR334W, strain swr1, stronger effect = lower value",0.881 (active)
same,normalized growth,"locus YDR335W, strain msn5, stronger effect = lower value",0.97 (inactive)
same,normalized growth,"locus YDR388W, stronger effect = lower value",1 (inactive)
same,normalized growth,"locus YDR392W, strain spt3, stronger effect = lower value",0.951 (inactive)
same,normalized growth,"locus YDR502C, strain sam2, stronger effect = lower value",0.967 (inactive)
same,normalized growth,"locus YEL003W, strain gim4, stronger effect = lower value",0.967 (inactive)
same,normalized growth,"locus YEL037C, strain rad23, stronger effect = lower value",0.902 (active)
same,normalized growth,"locus YEL061C, strain CIN8 (second series), stronger effect = lower value",0.944 (inactive)
same,normalized growth,"locus YEL061C, strain CIN8, stronger effect = lower value",0.962 (inactive)
same,normalized growth,"locus YER002W, strain NOP16, stronger effect = lower value",0.971 (inactive)
same,normalized growth,"locus YER015W, strain faa2, stronger effect = lower value",0.958 (inactive)
same,normalized growth,"locus YER016W, strain bim1, stronger effect = lower value",0.965 (inactive)
same,normalized growth,"locus YER110C, stronger effect = lower value",0.985 (inactive)
same,normalized growth,"locus YER111C, strain swi4, stronger effect = lower value",0.962 (inactive)
same,normalized growth,"locus YER155C, strain BEM2 (second series), stronger effect = lower value",0.892 (inactive)
same,normalized growth,"locus YER155C, strain BEM2, stronger effect = lower value",0.976 (inactive)
same,normalized growth,"locus YER167W, strain BCK2, stronger effect = lower value",0.958 (inactive)
same,normalized growth,"locus YFR010W, strain ubp6, stronger effect = lower value",0.942 (inactive)
same,normalized growth,"locus YGL078C, strain dbp3, stronger effect = lower value",0.32 (active)
same,normalized growth,"locus YGL086W, strain mad1, stronger effect = lower value",1 (inactive)
same,normalized growth,"locus YGL167C, strain pmr1, stronger effect = lower value",0.942 (inactive)
same,normalized growth,"locus YGL173C, strain kem1, stronger effect = lower value",0.96 (inactive)
same,normalized growth,"locus YGL227W, strain vid30, stronger effect = lower value",0.922 (inactive)
same,normalized growth,"locus YGL240W, strain doc1, stronger effect = lower value",0.967 (inactive)
same,normalized growth,"locus YGL248W, strain PDE1, stronger effect = lower value",0.994 (inactive)
same,normalized growth,"locus YGL253W, strain hxk2, stronger effect = lower value",0.934 (inactive)
same,normalized growth,"locus YGR135W, strain pre9, stronger effect = lower value",0.933 (inactive)
same,normalized growth,"locus YGR252W, strain gcn5, stronger effect = lower value",1.02 (inactive)
same,normalized growth,"locus YHR013C, strain ard1, stronger effect = lower value",0.938 (inactive)
same,normalized growth,"locus YHR027C, strain rpn1, stronger effect = lower value",0.945 (inactive)
same,normalized growth,"locus YHR030C, strain SLT2, stronger effect = lower value",0.946 (inactive) and 0.147 (active)
same,normalized growth,"locus YHR079C, strain IRE1 (second series), stronger effect = lower value",0.988 (inactive)
same,normalized growth,"locus YHR079C, strain IRE1, stronger effect = lower value",0.188 (active)
same,normalized growth,"locus YHR094C, strain hxt1, stronger effect = lower value",1 (inactive)
same,normalized growth,"locus YHR129C, strain ARP1, stronger effect = lower value",0.982 (inactive)
same,normalized growth,"locus YHR142W, strain chs7, stronger effect = lower value",0.86 (active)
same,normalized growth,"locus YHR200W, strain rpn10, stronger effect = lower value",0.959 (inactive)
same,normalized growth,"locus YIL066C, strain RNR3, stronger effect = lower value",1 (inactive)
same,normalized growth,"locus YIL073C, strain SPO22, stronger effect = lower value",0.95 (inactive)
same,normalized growth,"locus YIL125W, strain kgd1, stronger effect = lower value",0.278 (active)
same,normalized growth,"locus YIR030C, strain dcg1, stronger effect = lower value",0.975 (inactive)
same,normalized growth,"locus YJL092W, strain hpr5, stronger effect = lower value",0.818 (active)
same,normalized growth,"locus YJL095W, strain BCK1 (second series), stronger effect = lower value",0.964 (inactive)
same,normalized growth,"locus YJL095W, strain BCK1, stronger effect = lower value",0.993 (inactive) and 0.152 (active)
same,normalized growth,"locus YJL115W, strain asf1, stronger effect = lower value",0.845 (active)
same,normalized growth,"locus YJL129C, strain trk1, stronger effect = lower value",0.89 (inactive)
same,normalized growth,"locus YJL134W, strain LCB3, stronger effect = lower value",0.992 (inactive)
same,normalized growth,"locus YJL154C, strain vps35, stronger effect = lower value",0.96 (inactive)
same,normalized growth,"locus YJL164C, strain tpk1, stronger effect = lower value",0.96 (inactive)
same,normalized growth,"locus YJL166W, strain qcr8, stronger effect = lower value",0.94 (inactive)
same,normalized growth,"locus YJL168C, strain set2, stronger effect = lower value",1 (inactive)
same,normalized growth,"locus YJL187C, strain SWE1 (second series), stronger effect = lower value",0.99 (inactive)
same,normalized growth,"locus YJL187C, strain SWE1, stronger effect = lower value",0.953 (inactive)
same,normalized growth,"locus YJR043C, strain POL32, stronger effect = lower value",0.98 (inactive)
